The list is not random: actives were taken first. Their share in the collection is about 19%.
TDP1 block: inhibitors of human tyrosyl-DNA phosphodiesterase TDP1. Potency, µM (highest dose often 130 µM), hits mostly inhibitors. recombinant TDP1, AlphaScreen DNA substrate cleavage. Q9NUW8. hit rate 0.28% among 350,000; note: nearly all actives have a fitted effect of over 40% in size
Target sequence (Q9NUW8 whole entry, looked up): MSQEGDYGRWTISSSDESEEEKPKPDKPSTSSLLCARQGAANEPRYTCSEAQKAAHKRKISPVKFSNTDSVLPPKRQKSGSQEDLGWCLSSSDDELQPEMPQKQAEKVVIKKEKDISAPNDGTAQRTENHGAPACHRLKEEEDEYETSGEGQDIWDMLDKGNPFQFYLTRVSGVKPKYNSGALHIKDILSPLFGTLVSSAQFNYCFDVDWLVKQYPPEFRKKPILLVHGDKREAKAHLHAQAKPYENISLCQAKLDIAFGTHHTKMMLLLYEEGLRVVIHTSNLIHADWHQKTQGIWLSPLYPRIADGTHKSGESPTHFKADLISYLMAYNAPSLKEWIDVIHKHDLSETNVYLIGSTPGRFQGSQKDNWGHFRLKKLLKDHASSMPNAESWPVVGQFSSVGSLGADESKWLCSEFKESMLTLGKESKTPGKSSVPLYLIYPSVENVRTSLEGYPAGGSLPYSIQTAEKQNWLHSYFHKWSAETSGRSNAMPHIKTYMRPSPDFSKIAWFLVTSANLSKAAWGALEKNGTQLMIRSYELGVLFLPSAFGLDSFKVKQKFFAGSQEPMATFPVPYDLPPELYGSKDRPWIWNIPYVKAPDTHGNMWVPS
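Recombinant E. coli-expressed Tdp1 (1 nM) preincubated with compound 15 min at RT, then 5'-biotin/3'-phosphotyrosine-FITC DNA substrate (15 nM) added for 5 min. AlphaScreen beads (10 ug/ml) added, 10 min RT; tyrosine-FITC cleavage read as signal loss.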
TDP1 cell noCPT: qHTS for Inhibitors of human tyrosyl-DNA phosphodiesterase 1 (TDP1): qHTS in cells in absence of CPT; DT40 Tdp1-/- hTDP1 cells, no CPT, ATP luminescence, 48 h; Potency, µM (doses to about 46.2 µM), usual class: inhibitors; hit rate 15% among 420,000; AID 686978, 2013; note: nearly all actives have a fitted effect of over 55% in size
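Cells were dispensed at 400 per well, compounds added by pin tool, plates incubated ≥48 hr at 37 °C, then CellTiter-Glo added for 30 min at room temperature before luminescence reading. Line: DT40 Tdp1-/- complemented with hTDP1; camptothecin omitted.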
Giardia kill: kills Giardia lamblia. Giardia lamblia trophozoite viability. activity change, % at 7.66 µM, hits read low. hit rate 0.15% among 340,000. AID 540267; in the data active = activity change below about -80%; inconclusive = between about -30% and that limit;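 note: parasites exposed to compound for two days anaerobically before the ATP read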
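Compounds were tested on trophozoites seeded at 100 cells/well and held 48 hrs at 37 deg C anaerobically. An ATP-based luminescent kit measured the remaining live cells.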
IL1B secr inh: inflammasome signaling inhibition, IL-1 beta readout; activity change, % at 57.5 µM; AID 743279; THP-1 LPS/ATP IL-1B secretion, AlphaLISA, 16 h; hits give low values; hit rate 4.7% among 360,000; in the data active = activity change below about -50%; inconclusive = mostly about -30% to -49%
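Secreted IL-1B measured by AlphaLISA bead assay after 16 h compound exposure of THP-1 cells; compounds (final up to 57.5 uM) added 1 h before LPS (250 ng/mL) and ATP (1.25 mM) stimulation; lower signal means less secretion.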
ELG1 DNA repair: blocks ELG1-dependent DNA repair in HEK293T cells | AID 504467 | HEK293T ELG1-luciferase reporter, luminescence, 16 h; DNA damage induced by 5-fluorouridine | hit rate 2.3% among 330,000 | Potency, µM (top dose mostly 46.1 µM), usual class: inhibitors; note: nearly all actives have a fitted effect of over 55% in size
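Quantitative HTS, concentration-response format. 2,000 cells/well co-treated with 5-fluorouridine and compound, 16 hr in 5% CO2 at 37 °C; ONE-Glo luminescence read after 30 min.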
DT40 TDP1 CPT: DT40-hTDP1 cell growth loss with CPT; chicken DT40 Tdp1-/-;hTDP1 cells + 20 nM CPT, ATP luminescence, 48 h; Potency, µM (doses to about 46.2 µM), hits mostly inhibitors; hit rate 12% among 420,000; AID 686979; note: nearly all actives have a fitted effect of over 55% in size
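Cell growth measured by CellTiter-Glo luminescence after a minimum 48 h, 37 C compound exposure with 20 nM CPT in Tdp1-knockout DT40 cells stably expressing hTDP1, seeded 400/well; qHTS titration format.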
Hits are given with their value; 0 = inactive; ? = inconclusive; - = no result given; [ ] = dose if it differs, or a comment. Unless noted, calls come from the whole dose curve; as a rule, active = well fitted curve in the direction sought with a large enough effect; inconclusive = small, poorly fitted or top-dose-only effect, or another doubt; inactive = no such curve, though single readings can be large; an effect the other way counts as inactive or inconclusive.

SMILES | TDP1 block | TDP1 cell noCPT | Giardia kill | IL1B secr inh | ELG1 DNA repair | DT40 TDP1 CPT
Clc1ccc(CNc2ccccc2NCc2ccc(Cl)nc2)cn1 | 0 | ? | 0 | 0 | ? | 16.4µM
CC(=O)Nc1ccc(S(=O)(=O)/N=C2\C(=O)c3ccccc3C([O-])=C2n2cc[n+](-c3ccccn3)c2)cc1 | 0 | 8.2µM | 0 | 0 | ? | 3.7µM
C=CCOc1ccc(Br)cc1CNCC | 0 | 0 | 0 | 0 | 0 | 0
COc1ccc(S(=O)(=O)N2CCCC2)c2ccccc12 | - | 0 | 0 | 0 | 0 | 0
OC(c1cc(-c2cccc(Cl)c2)nc2ccccc12)C1CCCCN1 (centres undefined) | - | 2.6µM | 0 | -101 | - | 16µM
COc1cc(C(=O)NC(=S)Nc2ccc3ccccc3c2)cc(OC)c1OC | - | 23.1µM | - | 0 | - | 23.1µM
COc1ccccc1N1CCN(C(=O)CCc2ccc(S(=O)(=O)NC(C)C)cc2)CC1 | 0 | 18µM | 0 | 0 | ? | ?
Cc1c(NC(=O)c2ccc(-c3cccc([N+](=O)[O-])c3)o2)cccc1-c1nc2cc(Cl)ccc2o1 | 0 | - | - | - | - | -
Oc1ccc(NCc2cccc(OCc3ccc(F)cc3)c2)cc1 | 0 | 18µM | 0 | 0 | ? | 23µM
CC(=O)N(C)c1ccc(NC(=S)Nc2ccccc2)cc1 | 0 | 0 | 0 | 0 | ? | 0
COc1cc(C2Nc3ccccc3NC3=C2C(=O)CC(C)(C)C3)cc(OC)c1OC(C)=O (centres undefined) | - | 0 | 0 | 0 | 0 | 0
Cc1ccc(NC(=O)c2ncn(CCCN3CCN(c4ccccn4)CC3)n2)cc1C | - | 26µM | 0 | 0 | - | ?
COC(=O)c1ccccc1NC(=O)Nc1cc(C(C)(C)C)on1 | 0 | 0 | 0 | 0 | ? | 0
O=C(NC(NC(=S)Nc1ccc(Cl)c(Cl)c1)C(Cl)(Cl)Cl)c1ccco1 (centres undefined) | 0 | 18.4µM | 0 | -62.6 | 0 | 20.6µM
Fc1ccccc1Oc1nc(-c2ccncc2)nc2ccccc12 | 0 | 16µM | 0 | 0 | 0 | ?
COc1ccc(OC)c(NC(=O)COC(=O)c2n[nH]c3ccccc23)c1 | 0 | 16µM | 0 | 0 | ? | 21µM
CCOc1ccc(NC(=O)c2c(NC(=O)c3ccncc3)sc3c2CCC(C(C)(C)C)C3)cc1 (centres undefined) | - | 20.6µM | - | - | - | ?
COc1cc(OC)cc(C(=O)Nc2ccc(-c3nc4cc(C(C)C)ccc4o3)cc2)c1 | 0[2.28 µM] | 20.6µM | - | - | - | 20.6µM
COc1cc2ccc(NC(C)=O)cc2cc1OC | - | 0 | - | 0 | - | 0
CCCn1c(N)c(C(=O)CSc2nc3ccccc3c(=O)n2Cc2ccccc2)c(=O)[nH]c1=O | 0 | 0 | 0 | 0 | 0 | 0
O=C(OCC(=O)c1ccc(Cl)s1)c1cnccn1 | 0 | 0 | 0 | 0 | 0 | 0
COc1ccc(CNc2ncnc3ccc(-c4ccc(N(C)C)cc4)cc23)c(OC)c1 | - | ? | - | - | - | 23µM
CCOC(=O)N1CCN(C(=O)COC(=O)c2ccc(Cl)nc2)CC1 | 0 | 0 | 0 | 0 | 0 | 0
CCCN1CCC(N2CCN(c3ccc([N+](=O)[O-])cc3)CC2)CC1 | - | 20.6µM | 0 | 0 | 0 | ?
Cc1nc2c(c(C)nn2-c2ccccc2)c(C)c1CCC(=O)Nc1ccc(CN2CCCC2)cc1 | 0 | ? | 0 | -97.1 | 0 | 16.4µM
SMILES | TDP1 block | TDP1 cell noCPT | Giardia kill | IL1B secr inh | ELG1 DNA repair | DT40 TDP1 CPT
O=C(c1csc2ccccc12)N1CCCCCC1 | 0 | 18µM | 0 | 0 | 0 | 21µM
CCNC(=S)N/N=C/c1ccc(OCc2ccc(C(=O)OC)cc2)cc1 | 0 | ? | 0 | 0 | 0 | 0
COc1cc(/C=C(\C#N)c2nc3ccccc3n2C)cc(OC)c1OC | 0[12.3 µM] | 12µM | - | - | - | 29µM
CCCCN(CCCC)C(=O)c1c[nH]c2ccc(S(=O)(=O)Nc3cccc(Cl)c3C)cc2c1=O | 31.6µM | 0 | - | - | - | 0
Cc1ccc(S(=O)(=O)N2CCN(C(=O)/C=C/c3ccccc3)CC2)cc1C | 0 | ? | 0 | 0 | ? | ?
S=C(NCCc1ccccn1)Nc1ccc(Cl)cc1 | 0 | 18µM | 0 | 0 | ? | 18µM
